Test system: PPARgamma LBD (GAL4 fusion)
Assay: luciferase reporter transactivation, fold of solvent control; higher = stronger receptor activation
Conditions: HEK293T, exposure time: 24 h
Experimental: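 HEK293T cells were transiently transfected with a GAL4-DBD fused to the ligand-binding domain of a human nuclear receptor (PPARα, PPARγ, PPARδ, FXR, LXRα, PXR, RARα or CAR), the GAL4-(UAS)5-TK firefly luciferase reporter and a Renilla luciferase normalisation plasmid. Cells were exposed to compound for 24 h in 0.5% DMSO. Firefly/Renilla luciferase was expressed as fold of the solvent control (=1). Values are the mean of 2-3 biological replicates; receptor agonists were used as positive controls.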

Row | SMILES | luciferase reporter transactivation (concentration: 1 µM) | luciferase reporter transactivation (concentration: 5 µM) | luciferase reporter transactivation (concentration: 10 µM) | luciferase reporter transactivation (concentration: 25 µM) | luciferase reporter transactivation (concentration: 50 µM) | luciferase reporter transactivation (concentration: 100 µM) | luciferase reporter transactivation (concentration: 250 µM) | luciferase reporter transactivation (concentration: 500 µM)
1 | OCCC(F)(F)C(F)(F)C(F)(F)C(F)(F)C(F)(F)C(F)(F)F [6:2 fluorotelomer alcohol] | 1.1 | 1 | 0.973 | 1.1 | 1.09 | 0.563 | 1.25 | 1.1
2 | O=S(=O)(O)CCC(F)(F)C(F)(F)C(F)(F)C(F)(F)C(F)(F)C(F)(F)C(F)(F)C(F)(F)F [8:2 fluorotelomer sulfonic acid] | 0.851 | 0.861 | 0.922 | 0.905 | 1.04 | 1.31 | 1.04 | 0.846
3 | O=S(=O)(O)CCC(F)(F)C(F)(F)C(F)(F)C(F)(F)C(F)(F)C(F)(F)F [6:2 fluorotelomer sulfonic acid] | 1.45 | 1.66 | 1.6 | 1.57 | 1.9 | 2.81 | – | –
4 | O=C(O)C(F)(F)C(F)(F)C(F)(F)C(F)(F)F [perfluoropentanoic acid] | 1.01 | 1.01 | 0.918 | 0.953 | 0.925 | 0.858 | 0.947 | 1.11
5 | Cc1c(C)c2c(c(C)c1O)CCC(C)(COc1ccc(CC3SC(=O)NC3=O)cc1)O2 (stereo unspecified) [troglitazone] | – | – | 27.7 | – | – | – | – | –

Reference: the supplement of paper PMC11402862
